PLC-gamma1 inh – PLC-gamma1 enzyme inhibitors, primary screen, biochemical, fluorescence, purified enzyme. 1-phosphatidylinositol 4,5-bisphosphate phosphodiesterase gamma-1 (Homo sapiens), P19174. fluorogenic substrate. inhibition, % at 12.2 µM. actives 0.84% (n = 370,000). AID 720700, 2013; in the data active = inhibition above about 9.5%
Target sequence (P19174 whole entry, looked up): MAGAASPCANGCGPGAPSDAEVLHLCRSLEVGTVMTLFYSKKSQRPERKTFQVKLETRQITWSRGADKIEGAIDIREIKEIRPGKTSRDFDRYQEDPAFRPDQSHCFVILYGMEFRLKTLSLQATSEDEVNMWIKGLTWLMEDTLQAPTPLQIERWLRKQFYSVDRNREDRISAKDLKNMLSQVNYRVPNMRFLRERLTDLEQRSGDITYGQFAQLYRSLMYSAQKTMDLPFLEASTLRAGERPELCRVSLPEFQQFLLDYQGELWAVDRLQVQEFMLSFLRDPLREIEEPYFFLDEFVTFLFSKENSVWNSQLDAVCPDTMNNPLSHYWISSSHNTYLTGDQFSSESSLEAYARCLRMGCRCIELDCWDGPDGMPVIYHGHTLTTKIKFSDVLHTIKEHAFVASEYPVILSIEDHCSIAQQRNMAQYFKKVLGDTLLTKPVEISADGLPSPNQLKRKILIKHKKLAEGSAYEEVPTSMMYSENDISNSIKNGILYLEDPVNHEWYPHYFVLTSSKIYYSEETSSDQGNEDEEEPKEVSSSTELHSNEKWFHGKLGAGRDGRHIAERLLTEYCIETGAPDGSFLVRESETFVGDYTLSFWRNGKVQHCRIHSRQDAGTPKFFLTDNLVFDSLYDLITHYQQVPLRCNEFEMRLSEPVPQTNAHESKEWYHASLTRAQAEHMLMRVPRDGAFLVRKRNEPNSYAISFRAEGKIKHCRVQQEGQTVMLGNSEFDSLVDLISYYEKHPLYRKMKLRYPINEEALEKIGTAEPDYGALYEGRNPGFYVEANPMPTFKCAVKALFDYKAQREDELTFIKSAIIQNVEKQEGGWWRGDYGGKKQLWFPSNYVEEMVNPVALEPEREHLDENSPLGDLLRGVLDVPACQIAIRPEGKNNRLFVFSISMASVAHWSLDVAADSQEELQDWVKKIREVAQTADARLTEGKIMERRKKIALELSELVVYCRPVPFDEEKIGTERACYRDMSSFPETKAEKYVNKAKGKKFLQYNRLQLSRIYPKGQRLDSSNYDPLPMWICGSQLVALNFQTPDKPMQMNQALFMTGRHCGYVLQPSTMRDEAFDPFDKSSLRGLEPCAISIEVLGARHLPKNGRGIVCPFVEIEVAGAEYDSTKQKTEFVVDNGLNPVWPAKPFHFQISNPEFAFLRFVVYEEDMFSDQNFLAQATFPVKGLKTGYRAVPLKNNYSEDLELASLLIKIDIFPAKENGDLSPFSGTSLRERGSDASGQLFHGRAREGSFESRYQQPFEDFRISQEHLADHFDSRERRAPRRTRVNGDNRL
proKLK7 act – proKLK7 zymogen activators, primary screen, biochemical, fluorescence intensity | Kallikrein-7 (Homo sapiens), P49862 | purified proKLK7, EDANS-DABCYL substrate fluorescence; 100% is mature enzyme control, 0% vehicle | activation, % at 7 µM | actives 0.9% (n = 370,000);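 active = activation above the mean of all tested compounds plus 3 SD, computed per campaign excluding outliers beyond control limits, cut at about 13% in these data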
ADAM10 inh – human ADAM10 inhibitors, primary screen, biochemical, QFRET, HTS. Disintegrin and metalloproteinase domain-containing protein 10 (Homo sapiens), O14672. recombinant ADAM10, EDANS/DABCYL FRET peptide cleavage, 3 h. inhibition, % at 7 µM. actives 0.62% (n = 370,000);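 active = inhibition above a per-campaign cutoff equal to the mean of compounds falling between control-based bounds plus 3 SD, cut at about 20% in these data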;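 note: 0% = DMSO wells while the 100% control is not disclosed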
ADAM17 inh – ADAM17 inhibitors, primary screen, biochemical, QFRET | Disintegrin and metalloproteinase domain-containing protein 17 (Homo sapiens), P78536 | recombinant ADAM17, EDANS/DABCYL FRET peptide cleavage | inhibition, % at 6.95 µM | actives 0.83% (n = 370,000);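 active = inhibition above the mean of compounds lying between control limits plus 3 SD, set per campaign, cut at about 8.5% in these data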;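 note: 0% = DMSO-only wells as the low control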
PLC-beta3 inh – human PLC-beta3 inhibitors, primary screen, biochemical, fluorescence | Purified PLC-beta3, fluorogenic substrate | inhibition, % at 12.2 µM | AID 720704, 2013 | actives 0.18% (n = 370,000) | 1-phosphatidylinositol 4,5-bisphosphate phosphodiesterase beta-3 (Homo sapiens), Q01970; in the data active = inhibition above about 11%;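 note: 0% = median of compound wells on plate and 100% = full blocker control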
KLK7 act conf – proKLK7 zymogen activators, confirmation, biochemical, fluorescence intensity, triplicate | shares compounds with proKLK7 act | purified proKLK7, EDANS-DABCYL substrate fluorescence; scaled: vehicle 0, mature enzyme 100 | activation, % at 7 µM | actives 68% (n = 3,200);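 active = activation, as change over the incubation, above the mean of all tested compounds plus 3 SD, cut at about 13% in these data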
EDANS interfere – EDANS-DABCYL substrate optical interference, artefact control for kallikrein-7 zymogen activator project, biochemical, fluorescence intensity, high throughput. shares compounds with proKLK7 act. no enzyme, 4 h; solvent 0%, active enzyme control 100%. activation, % at 7 µM. actives 80% (n = 3,200). AID 686952, 2013;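 active = activation above the all-compound mean plus 3 SD, ignoring values outside control-based bounds, cut at about 4.8% in these data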;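 note: value is the 4 h activation minus the activation read at time zero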
EDANS interf – counter-screen for kallikrein-7 activators: EDANS-DABCYL interference, dose response; AID 720493; actives 20% (n = 250); shares compounds with proKLK7 act; EDANS-DABCYL peptide fluorescence interference, no enzyme; EC50, µM;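 active = compounds that raise the fluorescence signal in this interference counterscreen, with EC50 at or below 10 µM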;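 note: intact quenched peptide substrate alone read at 355 nm excitation and 520 nm emission; signal is fluorescence gain from T0 to T4 after four hours at room temperature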
The depositor's hits bear a star; i = inactive; . = no result shown. An excerpt weighted towards active compounds, which were near 2.9% of everything screened.

SMILES	PLC-gamma1 inh	proKLK7 act	ADAM10 inh	ADAM17 inh	PLC-beta3 inh	KLK7 act conf	EDANS interfere	others
CC(=O)c1cc(-c2cnn(Cc3ccccc3)c2)c(=O)n2c1CCC2	-12	0	2	3	-21	.	.
CCC(=O)c1cc2c(C)cc(=O)oc2c(C)c1O	-29	-1	-24	-8	-33	.	.
O=C(COC(=O)c1cc(Cl)ccc1O)NCC1CCCO1 (stereo not given)	-12	46*	-37	-14	-24	80*	83*
COc1ccc(C(=O)N2CCCCC2c2cc(C(=O)Nc3ccc(OC)cc3C)no2)cc1 (stereo not given)	1	0	-6	3	0	.	.
O=C(Nc1ncc2c(n1)-c1ccccc1OC2)c1ccc(F)cc1	-80	32*	i	-235	-124	15*	12*	EDANS interf=i
O=C(OCC(=O)N(CCc1ccccc1)Cc1ccccc1)c1ccc(F)c(S(=O)(=O)N2CCOCC2)c1	1	1	13	5	-7	.	.
O=C(NCc1cccs1)C1CCC(CNS(=O)(=O)c2cccc3cccnc23)CC1 (stereo not given)	-1	0	-10	-4	-2	.	.
Cc1ccc(NC(=O)C2=C(O)c3ccccc3N(C)S2(=O)=O)cc1	-42	51*	-268	-63	-57	6	9.3*
CC1=NCC(C)c2c1[nH]c1ccccc21 (stereo not given)	-482	30*	-215	-50	i	20*	17*
COc1ccc(NC(=O)c2ccc(NC(=O)CSc3nc(N)cc(=O)[nH]3)cc2)cc1	2	23*	-64	-27	-1	17*	14*	EDANS interf=i
CNC(=S)NNC(=O)c1cccn(Cc2cccc(C(F)(F)F)c2)c1=O	-12	28*	-115	-54	-25	89*	84*
CC(=O)NC(Cc1ccc(F)cc1)C(=O)NC1CCN(C(=O)Nc2ccc(F)cc2)CC1 (stereo not given)	1	0	-3	-2	-5	.	.
COc1cc(NC(=O)NC2CCCCN(Cc3cccc(Cl)c3)C2=O)cc(OC)c1 (stereo not given)	3	0	6	2	1	.	.
Cc1ccc2nc(-c3ccc(NC(=O)CSc4nnc(-c5cccc(Cl)c5)n4Cc4ccco4)cc3)sc2c1	-49	70*	-167	-49	-83	-21	-30
N=c1c(C(=O)NCCc2ccccc2)cc2c(=O)n3ccccc3nc2n1Cc1ccco1	i	-9	i	-473	i	.	.
COc1cc(/C=N/NC(=O)c2c(C)nc3ccc(Cl)cn23)cc(OC)c1OC	-40	36*	-106	-40	-44	19*	14*	EDANS interf=i
C=CCN1C(=O)[C@H](CC(=O)N2CCN(C(=O)c3ccco3)CC2)[C@@]2(C(=O)OCC)CCCC=C12	2	0	-1	-2	1	.	.
CCOC(=O)c1cnc2c(C(=O)OC)cccc2c1NCc1ccco1	i	14*	i	i	i	15*	7.3*	EDANS interf=>70
CCC1CCCCN1Cc1c(O)ccc2c(=O)c(-c3ccccc3OC)coc12 (stereo not given)	i	35*	i	-481	i	51*	71*
O=C(NCCc1cn2cccnc2n1)C1CCC(=O)N(Cc2ccccc2F)C1 (stereo not given)	-334	35*	i	-285	-456	27*	24*
CCOC(=O)N1CCN(C(=O)c2ccc3nc4ccsc4c(=O)n3c2)CC1	-363	15*	i	-225	-463	25*	20*	EDANS interf=>70
C[C@H](NC(=O)c1[nH]cnc1C(=O)Nc1ccccc1)c1ccccc1	0	0	14	6	-2	.	.
CCOC(=O)c1cc(-c2cc3ccccc3o2)nc2c1c(=O)[nH]c(=O)n2CCOC	-444	19*	i	-269	i	-447	-484
C[C@H](O)[C@@H]1C(=O)N2CCc3c([nH]c4ccccc34)[C@@H]2C[C@@H]1N(C)C(=O)Nc1cc(Cl)cc(Cl)c1	-208	19*	i	-187	-284	6	6.1*
Cc1cc(=O)oc2cc(NC(=S)NCc3ccccn3)ccc12	i	58*	i	i	i	38*	46*
CSc1ncccc1C(=O)OCn1nnc2ccccc2c1=O	5	0	-1	0	6	.	.

Assay outcomes (PubChem BioAssay)
